A selection: hits, their analogues and other compounds. The true share with any hit is near 1.8%.
Mcl-1 Bim block – human Bim-Mcl-1 interaction inhibition | Bead-based flow cytometry, Bim peptide-Mcl-1 binding | AID 1009 | Q07820 | 190,000 compounds, 0.1% hits | inhibition, % at 10 µM; in the data active means inhibition above about 40%
Mcl1-Noxa inh – Mcl-1/Noxa interaction inhibition; inhibition, % at 21.7 µM; 220,000 compounds, 1.5% hits; TR-FRET Mcl-1/Noxa peptide binding, 2 h; Q07820;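 active means compounds that cut the protein-peptide binding signal by more than 50% relative to plate controls in a single-dose test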;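 further: His-tagged Mcl-1 with rhodamine Noxa BH3 peptide and terbium anti-His antibody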
TLR4 MyD88 comp – TLR4-MyD88 interaction inhibition in cells. AID 861. O00206+Q99836. HeLa CL3-4 TLR4/MyD88 BLA complementation, FRET ratio. inhibition, % at 8.4 µM. 200,000 compounds, 0.18% hits; in the data active means inhibition above about 25%
NOD2 RIPK2 PPI – blocks binding of human NOD2 to RIPK2; AID 624267; inhibition, % at 4.98 µM; O43353; CHO BLA complementation NOD2-RIPK2, CCF4 ratio; 360,000 compounds, 0.38% hits; in the data active means inhibition above about 21%
TLR9-MyD88 block – TLR9-MyD88 interaction inhibition | Q9NR96+Q99836 | CHO BLA complementation TLR9-MyD88, CCF4 FRET ratio | AID 504734 | inhibition, % at 4.98 µM | 340,000 compounds, 0.21% hits;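 active means inhibition above the mean over all tested compounds plus 3 SD, cut at about 21% in these data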
Mcl1-Bid inh – Mcl-1/Bid interaction inhibition; Q07820; TR-FRET Mcl-1/Bid-Dy647 peptide binding, 1536-well; inhibition, % at 21.7 µM; 220,000 compounds, 0.97% hits; AID 1021;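 active means compounds that cut the binding signal by more than half at the single screening dose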;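 further: His-tagged Mcl-1 with europium anti-His antibody binding Bid BH3 peptide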
Hits are given with their value; n = inactive; x = no result shown.

SMILES | Mcl-1 Bim block | Mcl1-Noxa inh | TLR4 MyD88 comp | NOD2 RIPK2 PPI | TLR9-MyD88 block | Mcl1-Bid inh
FC(F)(F)c1ccncc1-c1nnnn1-c1ccc(Cl)cc1 | x | n | x | n | n | 69
Cc1ccc(C(=O)O)cc1-c1ccc(/C=C2\SC(=O)N(CC(=O)Nc3ccccc3)C2=O)o1 | n | n | n | n | n | n
CCOC(=O)C[n+]1c(C)sc2ccc(OC)cc21 | n | 54 | n | n | n | n
CC(=O)c1cccc(NC(=O)COC(=O)CCC(=O)c2cccs2)c1 | x | x | x | n | n | x
CSc1ccccc1OCc1cc(C(=O)N2CCN3CCCC3C2)no1 (stereo not drawn) | x | x | x | n | n | x
COC(=O)COc1ccccc1C(N)=O | n | n | n | n | n | n
Cc1cc(NC(=O)/C(C#N)=C/c2ccco2)n(-c2ccccc2)n1 | n | n | n | n | n | n
O=C(NCCCN1CCN(c2ccccc2F)CC1)Nc1ccc(F)cc1 | n | n | n | n | n | n
Cc1ccc(S(=O)(=O)ON=C2CCN(S(=O)(=O)c3ccccc3)CC2)cc1 | n | n | n | n | n | n
COc1cccc(N2CCN(C(=O)c3ccc(OC)c(S(=O)(=O)NC4CC4)c3)CC2)c1 | x | x | x | n | n | x
O=C(c1ccc(CS(=O)c2ccc(F)cc2)o1)N1CCN(C2CCCCC2)CC1 (stereo not drawn) | x | x | x | n | n | x
CN(c1cccc(NC(=O)c2ccccc2N(C)S(C)(=O)=O)c1)S(C)(=O)=O | n | n | n | n | n | 68
CC1CCN(C(=O)COC(=O)CSc2ccc(C(N)=O)cc2[N+](=O)[O-])CC1 | x | x | x | n | n | x
CNC(=S)Nc1cc(C)ccc1OC(F)F | n | n | n | n | n | 98
CCN1CCN(CC(=O)Nc2cc3c(cc2C(C)=O)OCO3)CC1 | n | n | n | n | n | 58
CCN(C(=O)CN1CCN(C)CC1)c1cccc2ccccc12 | n | n | n | n | n | 56
O=C(NN1C(=O)/C(=C/C=C/c2ccco2)SC1=S)c1ccccc1O | x | 101 | x | n | n | 60
Cc1ccccc1C1NC(=S)NC2=C1C(=O)CCC2 (stereo not drawn) | n | n | n | n | n | n
CSC1=NSC2=NC(=O)/C(=C\c3coc4ccccc4c3=O)C(=N)N12 | n | n | n | n | n | n
CC(C)c1nnc(NC(=O)CSc2ncn[nH]2)s1 | n | 53 | n | n | n | n
COc1ccc(OC)c([N+](=O)[O-])c1C(N)=O | n | 56 | n | n | n | n
CCOc1cc(/C=N/NC(=O)C(=O)NCCCOC(C)C)cc(Br)c1O | n | 56 | n | n | n | n
O=C(NCc1cccnc1)/C(=C/c1ccc(-c2cccc(C(F)(F)F)c2)o1)NC(=O)c1ccccc1 | n | n | n | n | n | n
COc1ccc(Nc2nc3[nH]c(=O)cc(O)c3s2)cc1 | n | n | n | n | n | n
COc1ccccc1NC(=O)COC(=O)c1ccc(S(=O)(=O)NCc2ccco2)cc1 | n | n | n | n | n | n
SMILES | Mcl-1 Bim block | Mcl1-Noxa inh | TLR4 MyD88 comp | NOD2 RIPK2 PPI | TLR9-MyD88 block | Mcl1-Bid inh
COC(=O)/C=C/c1ccc2c(c1)OCO2 | n | n | n | n | n | n
COC(=O)C1CN(Cc2ccccc2)C(=O)C1=O (stereo not drawn) | x | x | x | n | n | x
COc1ccc(NC(=O)CN(C)C(=O)Cc2c(C)nc3ccccc3c2C)cc1 | x | x | x | n | n | x
OC(CNC1CCCCC1)COCCOc1ccc(Br)cc1 (stereo not drawn) | 49 | n | n | n | n | n
Cn1cc(C=CC(=O)O)c2nccnc21 | x | x | x | n | n | x
COc1ccc(Nc2nc(N3CCCC3)c3ccccc3n2)cc1 | n | n | n | n | n | n
NC(=O)c1ccsc1NC(=O)COC(=O)/C=C/c1ccc([N+](=O)[O-])cc1 | x | 79 | x | n | n | n
CCC(C)c1ccccc1NC(=O)C(C)NCCN(C)C (stereo not drawn) | x | n | x | n | n | 60
COc1ccc(C(=O)Nc2ccc(N3CCCC3)cc2)cc1 | n | 86 | n | n | n | n
Cc1c(C)c2cc(Cl)c(OCC(=O)NCCCn3ccnc3)cc2oc1=O | x | x | x | n | n | x
Cc1ccc(NC(C)C(=O)N/N=C/c2c[nH]c3ccccc23)cc1 (stereo not drawn) | n | 54 | n | n | n | n
O=C(/C=C/c1ccc(O)c(O)c1)c1ccc(S(=O)(=O)N2CCCCCC2)cc1 | n | 65 | n | n | n | n
CS(=O)(=O)N1CCN(c2ccccc2NC(=O)c2ccc(-c3ccc(Cl)cc3Cl)o2)CC1 | n | n | n | n | n | n

Screening data deposited in PubChem BioAssay by several laboratories.
